# Neddylation inh – blocks human cullin neddylation | P61081+Q13564 | AID 651699 | inhibition, % at 25 µM | TR-FRET cullin neddylation, biochemical | hit rate 0.58% among 360,000; in the data active = inhibition above about 36%
# PfGluPho inh – PfG6PD (Plasmodium falciparum) enzyme inhibition; PfGluPho enzyme, NADPH resazurin-diaphorase fluorescence; inhibition, % at 20 µM; hit rate 0.78% among 350,000; AID 504690;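 active = inhibition reaching at least a set limit at 20 µM in the primary screen, cut at about 59% in these data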;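 also: 0% = DMSO wells with substrate and 100% = DMSO wells lacking glucose-6-phosphate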
# GC-B act – GC-B (human) receptor activation. P20594. HEK293-GC-B cells, CNP EC30, cGMP TR-FRET; 0% at EC30 CNP, 100% saturating CNP. activation, % at 10 µM. hit rate 0.11% among 370,000;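 active = activation at 10 µM reaching about 35% in either raw or pattern-adjusted values, limit read from the data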
# APOBEC3G inh – APOBEC3G (human) deaminase inhibition; Q9HC16; recombinant A3G, ssDNA deamination FAM/TAMRA fluorescence; inhibition, % at 20 µM; hit rate 0.28% among 330,000; AID 493012;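 active = inhibition of at least 40% at 20 µM, with no more than 30% in the related APOBEC3A deaminase screen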;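 also: plate controls were DMSO wells with A3G for no effect and wells lacking A3G enzyme for full effect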
# Target sequence (Q9HC16 whole entry, looked up): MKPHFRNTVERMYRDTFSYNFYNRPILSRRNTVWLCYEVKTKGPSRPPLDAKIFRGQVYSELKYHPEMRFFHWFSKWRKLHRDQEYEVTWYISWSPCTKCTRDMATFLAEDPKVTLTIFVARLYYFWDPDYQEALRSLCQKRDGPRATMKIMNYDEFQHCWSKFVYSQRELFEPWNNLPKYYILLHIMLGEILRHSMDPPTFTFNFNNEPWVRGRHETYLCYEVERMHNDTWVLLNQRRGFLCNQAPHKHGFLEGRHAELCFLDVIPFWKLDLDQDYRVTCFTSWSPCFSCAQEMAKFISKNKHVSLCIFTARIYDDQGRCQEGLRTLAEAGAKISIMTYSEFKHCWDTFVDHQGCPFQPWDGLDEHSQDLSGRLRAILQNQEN
# GC-A act – GC-A (human) enzyme activation; HEK293 GC-A cells, cGMP TR-FRET, EC30 ANP; 0% at EC30 ANP, 100% saturating ANP; activation, % at 10 µM; hit rate 0.14% among 370,000; in the data active = activation above about 40%
# A3A deaminase – inhibitors of human APOBEC3A DNA deaminase; P31941; recombinant A3A, FAM/TAMRA ssDNA deamination fluorescence; inhibition, % at 20 µM; hit rate 0.41% among 330,000; AID 493011;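 active = at least 40% inhibition at 20 µM here, with at most 30% in a related deaminase screen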;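 also: plate controls were A3A with DMSO for no effect and wells lacking A3A enzyme for full effect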
# Target sequence (P31941 whole entry, looked up): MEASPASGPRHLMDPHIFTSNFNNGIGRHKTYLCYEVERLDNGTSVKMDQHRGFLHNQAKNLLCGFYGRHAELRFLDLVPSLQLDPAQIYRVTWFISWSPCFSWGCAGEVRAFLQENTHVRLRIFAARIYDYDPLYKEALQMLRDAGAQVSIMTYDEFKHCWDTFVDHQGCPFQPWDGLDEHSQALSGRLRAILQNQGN
# Neddyl inh conf – cullin neddylation inhibition, confirmation; shares compounds with Neddylation inh; TR-FRET cullin neddylation biochemical assay; calls only at 25 µM; hit rate 13% among 1,800; in the data active = inhibition above about 40%;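 also: neddylation substrate is the cullin 1 ring ligase complex with SKP2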
# * = called active by the depositor; i = inactive; / = not tested or not shown; + = active, no number. Compounds with a hit are over-represented: about 2% of the library has one in this group of screens.
SMILES,Neddylation inh,PfGluPho inh,GC-B act,APOBEC3G inh,GC-A act,A3A deaminase,Neddyl inh conf
FC(F)(F)c1ccccc1C(C#Cc1ccccc1)NCc1ccc2c(c1)OCO2 (stereo unspecified),/,/,0,/,-3,/,/
COc1ccc2c(c1)C(=O)N(c1ccccc1)C(=O)C2,26,-13,-1,6,-2,1,/
CC[n+]1c(/C=C/Nc2ccccc2)sc2ccccc21,-15,-12,-4,27,-4,34,/
COc1ccc(Nc2oc(COc3ccccc3OC)nc2C#N)cc1,42*,-3,3,-3,8,1,i
CC1(C)Cc2c(sc3nc(-c4cccs4)n(N)c(=O)c23)CO1,44*,7,-1,0,2,1,i
Cc1cc2[nH]c3ccccc3c2c(C)n1,40*,-13,-5,-4,13,6,i
COc1ccc(CN2C=C3C(=O)C(C)(OC(=O)CCc4ccccc4)C(=O)C=C3C=C2c2ccc(C#N)cc2)cc1 (stereo unspecified),-4,52,0,-11,2,-2,/
O=C(CCc1ccccc1-c1ccccc1CCNC(=O)c1ccccc1)NCc1ccccc1,/,/,1,/,-7,/,/
COc1cc([N+](=O)[O-])ccc1-c1ccc(/C=N\n2cnnc2)o1,-35,4,-7,-6,-9,-3,/
COC(=O)CCC(=O)OC1(C)C(=O)C2=CN(Cc3ccco3)C(c3ccc(OC)cc3)=CC2=C(Br)C1=O (stereo unspecified),/,/,/,2,/,10,/
CCCCCCCCN1C(=O)[C@@H](CC(=O)N2CCN(C(=O)OCC)CC2)C[C@@]2(C(=O)OC)C1=C[C@H](COCc1ccccc1)O[C@@H]2C,/,/,8,/,0,/,/
CCOc1ccc(CCNC(=O)c2ccc3[nH]ccc3c2)cc1OCC,/,/,-3,/,-4,/,/
COc1ccc(C(=O)OC(C)CN2CCOCC2)cc1OC (stereo unspecified),40*,-14,-1,0,3,-1,i
C#CCNC(=O)C[C@@H]1C(=O)N2CCCC3=C2[C@@]1(C(=O)OC)CCCC3,/,/,4,/,6,/,/
CC(Oc1ccccc1)C(=O)Nc1cccc(-c2nc3ccccc3[nH]2)c1 (stereo unspecified),39*,2,12,-5,11,-2,i
COc1ccccc1-c1cc(C(F)(F)F)nc(S(=O)(=O)CCCC(=O)Nc2cccnc2Cl)n1,25,-1,5,/,73*,/,/
NC(=O)c1nsc(C(=O)N(c2ccc(F)cc2)C(C(=O)NCC2CCCO2)c2ccc3ncccc3c2)c1N (stereo unspecified),/,-2,-14,7,-52,1,/
CCOC(=O)C1CC(=O)c2cc(OC)c(OC)cc2C1 (stereo unspecified),42*,-10,3,-12,-2,-5,/
CC[C@@]1(O)C(=O)OCc2c1cc1n(c2=O)Cc2cc3c(CN(C)C)c(O)ccc3nc2-1,29,30,14,-8,53*,-9,/
OCC1OC(n2cnc3c(NCc4ccccc4O)ncnc32)C(O)C1O (stereo unspecified),61*,3,5,/,0,/,/
C(=C\c1nnc(-c2cccs2)o1)/c1ccccc1,48*,12,-5,-2,-18,0,i
Cc1cc2nc3ccc(=[N+](C)C)cc-3sc2cc1N,-148,102*,/,/,/,/,/
Cc1cccc(NC(=O)OC2CC3CC2[C@H]2CCCCN2C3)c1 (stereo partly specified),/,/,2,/,0,/,/
COc1ccc(NC(=O)COc2ccc3c(C)cc(=O)oc3c2)cc1S(=O)(=O)N1CCCCC1,43*,5,-5,-3,-1,33,/
COc1ccc(/C=N/Nc2nc(-c3cccnc3)nc3ccccc23)c(OC)c1,41*,5,-3,-3,6,-3,+
SMILES,Neddylation inh,PfGluPho inh,GC-B act,APOBEC3G inh,GC-A act,A3A deaminase,Neddyl inh conf
Cc1ccc(C(C(=O)NCC2CCCO2)N(C(=O)c2snc(C(N)=O)c2N)c2ccc(F)cc2)o1 (stereo unspecified),53*,6,-5,-2,-13,0,+
Cc1ccc(C=Nn2c(-c3n[nH]c4c3CCC4)n[nH]c2=S)o1,/,/,-9,/,1,/,/
c1ccc2c(c1)-c1cccc3cncc-2c13,40*,57,-5,/,1,/,i
CCOC(=O)c1[nH]c(C)c(C(=O)NC2CCCC2)c1C,1,1,56*,-11,3,-4,/
CC(=O)c1c(C)[nH]c(C(=O)COc2ccc3ccc(=O)oc3c2)c1C,47*,10,1,-11,0,9,i
O=C(c1cc(Br)ccc1Cl)N1CCN(c2ccc(N3CCOCC3)nn2)CC1,60*,15,-6,-6,-2,-1,/
COc1cc(NC(=O)NC2CCCCN(Cc3cccc(Cl)c3)C2=O)cc(OC)c1 (stereo unspecified),/,/,-1,/,1,/,/
CCC(=O)Nc1c(-c2ccc(C)cc2)nc2ccc(C)cn12,47*,1,7,-7,2,1,i
Nc1[nH]c(C(=O)c2ccccc2)c(-c2ccc(Cl)cc2Cl)c1C(=O)NCCC1=CCCCC1,/,/,6,/,-9,/,/
CCOC(=O)[C@@]12CCCC3=C1N(CCC3)C(=O)[C@H]2CC(=O)NCc1cccs1,/,/,-14,/,4,/,/
Cc1ccc2cc3cc(C(=O)NCCN4CCOCC4)oc3nc2c1,65*,9,3,2,2,5,+
CNC1=C(N(C(C)=O)c2ccc(Br)cc2)C(=O)c2ccccc2C1=O,-89,44,-3,/,-5,/,/
CCOC(=O)c1cnc(-c2ccccc2)nc1Oc1ccc(Cl)cc1,-38,-4,-5,-10,-4,-5,/
O=C(CSc1cccc2cccnc12)N/N=C/c1cccc(O)c1,43*,6,2,-9,-1,-2,i
O=[n+]1cc(-c2ccccc2)n([O-])c2c1CCCCC2,6,0,-1,1,3,6,/
CCc1ccccc1NC(=O)NNC(=O)c1ccc2ccccc2c1O,38*,-20,1,-6,-2,-4,i
O=C1CC(N2CCCCCC2)C(=O)N1c1ccc2c(c1)OCO2 (stereo unspecified),-5,7,1,2,2,0,/
Cc1ccccc1NC(=O)/C=C/c1ccc([N+](=O)[O-])s1,44*,29,/,/,/,/,/
O=C(NN1C(=O)c2ccccc2NC1c1ccco1)c1ccccc1 (stereo unspecified),30,0,5,-8,1,0,/
COC(=O)c1ccc2nc(-c3ccc(F)cc3)c(Cc3ccccc3OC)n2c1,53*,/,-2,/,-3,/,i
COCCn1c(=NC(=O)CCS(=O)(=O)c2ccccc2)sc2cc(C(=O)OC)ccc21,i,5,2,-6,61*,-4,/
COC(=O)[C@H](CC(C)C)N(CCc1cn(Cc2ccc(C)cc2)nn1)S(=O)(=O)c1ccc(F)cc1Br,/,/,2,/,0,/,/
CCOC(=O)c1cn2nc(Oc3ccc(NC(C)=O)cc3)ccc2n1,-1,-14,-3,5,3,2,/
